Results on 50 molecules are retold here after PubChem BioAssay (NCATS).

Results filed as inconclusive are left out. A call without a number means that no potency is given here. Values without a mark were called inactive. Calls of active or inactive are those of the source. Calls come from the whole dose curve; as a rule, active = well fitted curve in the direction sought with a large enough effect; inconclusive = small, poorly fitted or top-dose-only effect, or another doubt; inactive = no such curve, though single readings can be large; an effect the other way counts as inactive or inconclusive.

Assay [1] has as its system Zika virus NS2B-NS3 protease (unlinked). Nature of the assay: Optimization of GU AMC qHTS for Zika virus inhibitors: Unlinked NS2B-NS3 protease assay (AID 1347151). Note: nearly all actives have a fitted effect of over 80% in size. Note: potency is the fitted concentration of half-maximal effect. The essentials:
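In this qHTS, compounds acted on 25 nM unlinked Zika NS2B–NS3 in pH 8.0 Tris/Tween buffer. Cleavage of an AMC peptide ran 15 min at room temperature, to about 20% conversion.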

For assay [2], the system named is Zika virus NS2B-NS3 protease (linked construct). Nature of the assay: Confirmatory screen NINDS AMC qHTS for Zika virus inhibitors (AID 1347152). Note: nearly all actives have a fitted effect of over 70% in size. Note: potency is the fitted concentration of half-maximal effect. Put shortly: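 Concentration-response confirmation used the NINDS linked protease (NS2B hydrophilic domain joined to NS3 protease domain), 1 nM, with a 15-min compound preincubation. Substrate, Nle-KRR-AMC at 10 microM, was read by UV fluorescence before and after 15 min.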
(Quantitative high-throughput screening tests each substance at several concentrations.)

The subject of assay [3] is Zika virus NS2B-NS3 protease (unlinked complex). The assay is described as follows: Confirmatory screen GU AMC qHTS for Zika virus inhibitors (AID 1347153). Note: nearly all actives have a fitted effect of over 70% in size. Put shortly: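 Fluorescence change (ex 340/em 450 nm) over 15 min, ~20% substrate conversion, normalized to no-inhibitor and no-enzyme controls, then Hill-fitted. Unlinked protease at 25 nM; AMC peptide 10 µM.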
Assay [4] is described as follows: Confirmatory screen GU Rhodamine qHTS for Zika virus inhibitors qHTS (AID 1347157). Note: potency is the fitted concentration of half-maximal effect; nearly all actives have a fitted effect of over 70% in size. The essentials:
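Unlinked NS2B/NS3, 25 nM; Rhod110 peptide, 1.5 microM; compounds, up to 114 microM. Reaction run 15 min at RT in 10 mM Tris-HCl pH 8.0, 0.01% Tween 20; kinetic fluorescence change fitted with a 4-parameter Hill model.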

The subject of assay [5] is Zika virus NS2B-NS3 protease (unlinked complex). Nature of the assay: Primary screen GU Rhodamine qHTS for Zika virus inhibitors: Unlinked NS2B-NS3 protease assay (AID 1347159). Note: potency is the fitted concentration of half-maximal effect; nearly all actives have a fitted effect of over 60% in size. The essentials: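 A qHTS format was used, with compound concentrations ranging up to 114 microM. Each compound was preincubated with 25 nM NS2B-NS3 protease, and the substrate was then added at 1.5 microM. Curves were fitted with a 4-parameter Hill model.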

For assay [6], the system named is Zika virus NS2B-NS3 protease (linked construct). Nature of the assay: Primary screen NINDS Rhodamine qHTS for Zika virus inhibitors (AID 1347160). Note: potency is the fitted concentration of half-maximal effect; nearly all actives have a fitted effect of over 55% in size. The essentials: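 Kinetic fluorescence (Ex 480 nm, Em 540 nm) over 15 min with 1.5 microM Rhodamine110 peptide and 25 nM linked protease.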
The nature of assay [7]: Confirmatory screen NINDS Rhodamine qHTS for Zika virus inhibitors (AID 1347161). Note: potency is the fitted concentration of half-maximal effect; nearly all actives have a fitted effect of over 60% in size. The essentials: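 Purified linked NS2B-NS3 protease (NS2B hydrophilic domain joined to NS3 protease by flexible linker), 25 nM in 10 mM Tris-HCl pH 8.0, 0.01% Tween 20. Compounds titrated, 15 min preincubation at room temperature; 1.5 microM Rhodamine110 substrate, FITC fluorescence change over 15 min.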

Assay [8] relates to Zika virus NS2B-NS3 protease (linked). Nature of the assay: 384 well plate NINDS AMC confirmatory qHTS for Zika virus inhibitors (AID 1347163). Note: potency is the fitted concentration of half-maximal effect; nearly all actives have a fitted effect of over 50% in size. The conditions noted are these: Recombinant NS2B-NS3 protease, Ac-VKTGKR-AMC fluorescence. The essentials:
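Linked protease 5/30/60 nM final; cpds up to 1 mM final, ~15 min preinc. Substrate Ac-VKTGKR-AMC 30 microM final. RT, dark, 25 min; FI ex 355/em 460; normalized to no-enzyme/no-inhibitor ctrls.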

Assay [9] has as its system Zika virus NS2B-NS3 protease. Nature of the assay: Primary screen GU AMC qHTS for Zika virus inhibitors (AID 1347154). Note: nearly all actives have a fitted effect of over 70% in size. The essentials:
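Unlinked Zika NS2B hydrophilic domain/NS3 protease domain noncovalent complex (25 nM final) in 10 mM Tris-HCl pH 8.0, 0.01% Tween 20, with AMC peptide substrate. Fluorescence (ex 340, em 450 nm) change over 15 min, room temperature; percent inhibition fitted to 4-parameter Hill equation.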

Regarding `Nc1cc2c(ncn2CCOCP(=O)(O)O)c(=O)[nH]1`, the Potency entry in [1] is “inactive”.

Take `C[C@H](N)CN1CCc2ccc(Br)cc21`: the Potency result in assay [1] is “inactive”.

For the molecule `O=[N+]([O-])/C=C/c1ccc2c(c1)OCO2`, the Potency entry in assay [1] is “inactive”.

For the molecule `COc1ccc(CNC(=O)/C=C/c2ccc3[nH]cc(CCN(C)C)c3c2)cc1`, the Potency entry in assay [1] is “inactive”.

On to `C[N+]1(C)CCc2cc3c(cc2[C@H]1[C@@H]1OC(=O)c2c1ccc1c2OCO1)OCO3`, for which the Potency result in assay [1] was “inactive”.

For `Cc1c2ccncc2c(C)c2c1[nH]c1ccccc12`, the Potency in assay [1] was 21.2 µM (active).

`CNc1ccc2oc(C[C@H]3O[C@@]4(CC[C@H]3C)O[C@H]([C@H](C)C(=O)c3ccc[nH]3)[C@H](C)C[C@H]4C)nc2c1C(=O)O`: the Potency in assay [1] was 23.8 µM (active).

As for `CC(=O)NBr`, the Potency entry in assay [1] is “inactive”.

With `CCN1C[C@@]2(COC)C3[C@@H](OC)C4[C@@H]1C3([C@@H]1C[C@]3(O)[C@H](OC(=O)c5ccccc5)[C@@H]1[C@]4(OC(C)=O)[C@@H](O)[C@@H]3OC)[C@H](OC)C[C@H]2O`, in [1], the Potency entry is “inactive”.

`C[C@@H]1O[C@@H](O[C@H]2C[C@@H](O)[C@]3(CO)[C@@H]4C(CC[C@]3(O)C2)[C@@]2(O)CC[C@H]([C@@H]3COC(=O)C3)[C@@]2(C)C[C@H]4O)[C@H](O)[C@H](O)[C@H]1O` (some centres undefined): the Potency entry in assay [1] is “inactive”.

With `NC(CCCCCP(=O)(O)O)C(=O)O` (centres undefined), the Potency result in assay [1] was “inactive”.

On to `OCc1cnc[nH]1`, for which the Potency entry in [1] was “inactive”.

Turning to `NCC(O)c1cc(O)c(O)cc1F` (centres undefined), the Potency entry in assay [1] was “inactive”.

As to `NNC(N)=O`, in [1], the Potency result was “inactive”.

In the case of `NC(Cc1cc(O)c(O)cc1O)C(=O)O` (centres undefined), the Potency in [1] is 7.52 µM (active).

Consider `CCCN(CCC)[C@H]1CCc2c(F)ccc(O)c2C1`, for which the Potency entry in assay [1] was “inactive”.

As for `O=C1CC[C@@]2(O)C3Cc4ccc(O)c5c4C2(CCN3CC2CC2)[C@H]1O5` (some centres undefined), the Potency result in assay [1] was “inactive”.

Regarding `C[C@H](Cc1ccc2c(c1)OC(C(=O)O)(C(=O)O)O2)NC[C@H](O)c1cccc(Cl)c1`, the Potency entry in assay [1] is “inactive”.

`OC1CCCCC1N1CCC(c2ccccc2)CC1` (centres undefined): the Potency entry in assay [1] was “inactive”.

Turning to `CC(C)(C)OC(=O)NC1[C@H]2CNC[C@@H]12` (some centres undefined), in assay [1], the Potency result is “inactive”.

As to `[Cl-].[Cl][Pt].[NH2-].[NH2-].c1ccncc1`, the Potency entry in assay [1] was “inactive”.

Turning to `O=C1C=CC(=O)C=C1`, in assay [1], the Potency result is “inactive”.

Consider `CC(N)c1cccc(Cl)c1Cl` (centres undefined), for which the Potency result in assay [1] was “inactive”.

For the molecule `CCS(=O)(=O)Nc1cccc(C(=C2CCCCC2)c2cnc[nH]2)c1`, in [1], the Potency entry is “inactive”.

Turning to `C[N+]1(C)C2CCC1CC(OC(=O)c1c[nH]c3ccccc13)C2` (centres undefined), in [1], the Potency result is “inactive”.

On to `Cc1cc([C@@H]2CCCN2C)on1`, for which, in assay [1], the Potency entry was “inactive”.

Regarding `COc1ccc2c(c1O)-c1cccc3c1[C@@H](C2)N(C)CC3`, in assay [1], the Potency is 29.9 µM (active).

In the case of `CC(=O)OCC1=C(C(=O)O)N2C(=O)[C@@H](NC(=O)CCC[C@@H](N)C(=O)O)[C@H]2SC1`, the Potency result in assay [1] is “inactive”.

As for `CCCn1c(=O)c2[nH]c(C3CCCC3)nc2n(CCCOC(=O)c2ccc(S(=O)(=O)F)cc2)c1=O`, in assay [1], the Potency entry was “inactive”.

Take `CN1CCc2cc(O)cc3c2[C@H]1Cc1ccc(O)c(O)c1-3`: the Potency in assay [1] was 23.8 µM (active).

With `NC(=O)c1cc(N2CC2)c([N+](=O)[O-])cc1[N+](=O)[O-]`, the Potency result in [1] was “inactive”.

Take `CCOC(=O)c1ncn2c1[C@@H]1CCCN1C(=O)c1cc(OC)ccc1-2`: the Potency result in assay [1] is “inactive”.

With `C[C@H]1C2Cc3ccc(O)cc3[C@@]1(C)CCN2CC1CC1`, the Potency result in [1] is “inactive”.

For the molecule `Oc1ccc2c3c1O[C@H]1c4oc5ccccc5c4C[C@@]4(O)C(C2)N(CC2CC2)CCC314` (some centres undefined), in assay [1], the Potency result was “inactive”.

Turning to `Ic1ccccc1CNC1C2CCN(CC2)C1C(c1ccccc1)c1ccccc1` (centres undefined), in [1], the Potency result is “inactive”.

As for `C[C@@]1(C(=O)O)CC[C@]2(C)CC[C@]3(C)C4=CC(=O)c5cc(O)c(O)cc5[C@]4(C)CC[C@@]3(C)[C@@H]2C1`, the Potency entry in [2] and in assay [3] was “inactive” in each case. Further, the Potency is 2.42 µM (active) in assay [4]; 3.98 µM (active) in assay [5]; 7.94 µM (active) in assay [6]; 1.36 µM (active) in assay [7]; 56.2 µM (active) in [8].

`C[N+](C)(C)CC#CCN1CCCC1=O`: the Potency result in assay [1] and in assay [9] was “inactive” in each case.

`CN1C2CCC1CC(OC(c1ccccc1)c1ccccc1N)C2` (centres undefined): the Potency result in assay [1] and in [9] was “inactive” throughout.

Turning to `C[N+](C)(C)CCOC(=O)CBr`, the Potency entry in assay [1] and in assay [9] was “inactive” in each case.

With `Nc1ccc(CCN2CCN(c3cccc(C(F)(F)F)c3)CC2)cc1`, the Potency result in [1] and in assay [9] was “inactive” each time.

Take `CC(Cc1ccc(OCC(=O)O)cc1)NCC(O)c1cccc(Cl)c1` (centres undefined): the Potency result in [1] and in assay [9] was “inactive” in each case.

For the molecule `N[C@@H](Cn1oc(=O)[nH]c1=O)C(=O)O`, the Potency result in [1] and in assay [9] was “inactive” in each case.

As to `NC(N)=NOCC[C@H](N)C(=O)O`, the Potency result in [1] and in assay [9] was “inactive” in each case.

As to `CN(C(=O)Cc1ccc(Cl)c(Cl)c1)C(CN1CCCC1)c1cccc(OCC(=O)O)c1` (centres undefined), the Potency entry in assay [1] and in assay [9] was “inactive” in each case.

On to `COC(=O)N1CCN(C(=O)Cc2ccc(Cl)c(Cl)c2)C(CN2CCCC2)C1` (centres undefined), for which the Potency entry in [1] and in [9] was “inactive” throughout.

On to `O=[N+]([O-])c1ccc2nc(N3CCNCC3)ccc2c1`, for which the Potency entry in assay [1] and in [9] was “inactive” in each case.

With `C[N+]1(C)CCOC(O)(c2ccc(-c3ccc(C4(O)C[N+](C)(C)CCO4)cc3)cc2)C1` (centres undefined), the Potency result in assay [1] and in assay [9] was “inactive” throughout.

As to `C[N+](C)(C)CC#CCOC(=O)Nc1cccc(Cl)c1`, the Potency entry in [1] and in assay [9] was “inactive” in each case.

With `Oc1ccc2c3c1O[C@H]1c4[nH]c5ccccc5c4C[C@@]4(O)C(C2)N(CC2CC2)CCC314` (some centres undefined), the Potency result in assay [1] and in assay [9] was “inactive” throughout.

`CCCCCOc1cc2c(cc1-c1cc(/C=C/C(=O)O)ccc1O)C(C)(C)CCC2(C)C`: the Potency is 9.87 µM (active) in assay [2]; 1.75 µM (active) in assay [4]; 2.51 µM (active) in assay [5]; 3.16 µM (active) in assay [6]; 2.21 µM (active) in assay [7]; 25.1 µM (active) in [8].
